In the library only some 11% were active in any assay of this set; here they are far more common.
ALDH1A1 block – inhibitors of human aldehyde dehydrogenase 1A1; P00352; Purified ALDH1A1, NADH fluorescence, propionaldehyde substrate; Potency, µM (doses to about 75.3 µM), without a hit: top-dose activity, negative = inhibition, most hits filed as inhibitors; hit rate 7.3% among 220,000; AID 1030;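 further: potency means the concentration at half of the fitted maximal effect; plate controls were no enzyme wells and a reference inhibitor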
HPGD inh – blocks human HPGD enzyme activity; P15428; purified HPGD, NADH fluorescence kinetic, PGE2 substrate; Potency, µM, for the others: at the highest dose activity change, negative = inhibition, usual class: inhibitors; hit rate 4.3% among 150,000; AID 894; further: potency means the concentration at half of the fitted maximal effect
Target sequence (P15428 whole entry, looked up): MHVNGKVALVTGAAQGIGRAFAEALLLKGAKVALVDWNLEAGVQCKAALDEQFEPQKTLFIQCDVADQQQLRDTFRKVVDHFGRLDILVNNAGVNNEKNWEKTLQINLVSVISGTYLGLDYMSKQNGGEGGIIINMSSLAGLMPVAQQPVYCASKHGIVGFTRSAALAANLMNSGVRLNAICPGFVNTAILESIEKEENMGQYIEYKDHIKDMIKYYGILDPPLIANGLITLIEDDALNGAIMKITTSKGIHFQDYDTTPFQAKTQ
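20 nM HPGD preincubated 15 min at room temperature with compound in 50 mM Tris-HCl pH 8, 0.01% Tween 20. Started with 1 mM NAD+ and 30 uM prostaglandin E2; NADH fluorescence (360/450 nm) read 5 times over 30-s intervals, last minus first.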
PNC assembly inh – perinucleolar compartment assembly inhibition; hit rate 3.1% among 140,000; AID 2417; PC3M PTB-GFP, PNC prevalence imaging, 16 h; hits give low values; activity change (PNC), negative = inhibition, % at 10 µM;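 active means readout at or below -70, meaning at least 70% loss of cells showing the perinucleolar compartment, a nuclear body marking cancer cells; inconclusive means readout between -30 and a set limit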;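 further: plate controls were DMSO wells for no effect and camptothecin positive control wells for full effect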
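Compounds are pinned in duplicate onto adhered PC3M cells stably expressing GFP-tagged PTB and incubated 16 h at 37 C. Cells are then fixed, nuclei stained with Hoechst, and PNC-positive cells counted.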
* = called active by the depositor; [ ] = dose if it differs, or a comment. Unless noted, the call rests on the fitted dose curve; in most records, active means well fitted inhibition curve with a large enough effect (not every such curve was filed as active); inconclusive means small, poorly fitted or top-dose-only effect, or another doubt; inactive means no such curve, though single readings can be large or run the other way. Unless noted, on the % scale 0 is the no-effect control and ±100 the full control effect.

How did Cc1cc(NC(=O)c2sccc2C)n(-c2cccc(Cl)c2)n1 do in these assays?
ALDH1A1 block: -3%; HPGD inh: -6%; PNC assembly inh: -29

What do the screens show for `CCOC(=O)C1=C(C)NC(=O)NC1c1ccc(Br)s1` (stereo not drawn)?
ALDH1A1 block: 10%; HPGD inh: 3%; PNC assembly inh: inconclusive

How did Cc1ccc(-n2c(-c3ccccc3)n[nH]c2=S)cc1 do in these assays?
ALDH1A1 block: 32µM*; HPGD inh: inconclusive; PNC assembly inh: -5

Results for CN(c1cccc(NC(=O)c2cccc([N+](=O)[O-])c2)c1)S(C)(=O)=O ?
ALDH1A1 block: 3%

How did Clc1ccc2nnnc(-c3ccccc3)c2c1 do in these assays?
ALDH1A1 block: 5%; HPGD inh: 0%; PNC assembly inh: -98*

What do the screens show for `CCOc1ccc(C(=O)NC(=S)Nc2ccccc2N2CCOCC2)cc1Br`?
ALDH1A1 block: 4µM*; HPGD inh: -13%; PNC assembly inh: -24

Results for CC1CCCC(C)N1C(=O)Cc1ccccc1 (stereo not drawn) ?
ALDH1A1 block: inconclusive; HPGD inh: 20µM*; PNC assembly inh: -2

What do the screens show for `CCCn1c(SC(C(=O)Nc2cccc(OC)c2)c2ccccc2)nc2ccccc2c1=O` (stereo not drawn)?
ALDH1A1 block: 0%; HPGD inh: -3%; PNC assembly inh: -26

What do the screens show for `O=C(N/N=C/c1ccccc1F)c1ccc(COc2ccccc2Cl)o1`?
ALDH1A1 block: 3%; HPGD inh: -12%; PNC assembly inh: inconclusive

What do the screens show for `Cc1ccc(N(C(C)C(=O)O)S(=O)(=O)c2c(C)n[nH]c2C)cc1` (stereo not drawn)?
ALDH1A1 block: inconclusive; HPGD inh: -11%; PNC assembly inh: -5

Results for Cc1[nH]c2ccccc2c1CCO ?
ALDH1A1 block: 16%; HPGD inh: -8%; PNC assembly inh: inconclusive

How did CCOC(=O)N1CCC(NC(=O)c2ccc(CS(=O)(=O)c3c(Cl)cccc3Cl)o2)CC1 do in these assays?
ALDH1A1 block: inconclusive; HPGD inh: -7%; PNC assembly inh: -20

Results for Nc1cc(-c2ccco2)no1 ?
ALDH1A1 block: 4.5µM*; HPGD inh: -15%; PNC assembly inh: -10

What do the screens show for `O=C1C2CC=C(Cl)CC2C(=O)N1CCN1CCOCC1` (stereo not drawn)?
ALDH1A1 block: -3%; HPGD inh: -1%; PNC assembly inh: 27

What do the screens show for `CC(C)C1N(C(=O)CN2CCCCC2)CCN1S(=O)(=O)c1ccccc1` (stereo not drawn)?
ALDH1A1 block: 1%

How did CC(CCc1ccccc1)NC(=O)c1ccc(NC(=O)c2ccccc2)cc1 (stereo not drawn) do in these assays?
ALDH1A1 block: -4%; PNC assembly inh: -6

Results for Cc1nc2sccc2c(=O)n1-c1cccc(Cl)c1 ?
ALDH1A1 block: 10%; HPGD inh: -9%; PNC assembly inh: -20

What do the screens show for `COc1ccc(CCN(C(=O)c2cccc(F)c2)C2CC(=O)N(c3ccc(OC)cc3)C2=O)cc1` (stereo not drawn)?
ALDH1A1 block: -11%; HPGD inh: 3%; PNC assembly inh: -8

What do the screens show for `O=C(Cc1ccccc1)NCC(=O)OCC(=O)c1cccs1`?
ALDH1A1 block: -3%; HPGD inh: -13%; PNC assembly inh: 8

What do the screens show for `CCN1C(C)=C(C(=O)OC)C(c2ccccc2)N2C(=O)[C@](O)(C(=O)OC)CC(C#N)=C12` (stereo partly drawn)?
ALDH1A1 block: 4%[13.5 µM]

How did CCn1c2ccccc2c2cc(NC(=O)CSc3nnc(-c4cccc(C)c4)o3)ccc21 do in these assays?
ALDH1A1 block: 18µM*; HPGD inh: -10%; PNC assembly inh: inconclusive

How did O=C(c1cccc([N+](=O)[O-])c1)n1nc(-c2ccccc2)nc1NCc1ccccc1 do in these assays?
ALDH1A1 block: -11%; PNC assembly inh: inconclusive

Results for COC(=O)[C@@]1(C)CCC[C@@]2(C)c3ccc(O)c(C(C)C)c3CCC21 (stereo partly drawn) ?
ALDH1A1 block: -1%; HPGD inh: -11%

What do the screens show for `Cc1cc(C)c2nc(N3CCC(C(=O)N4CCN(c5ncccn5)CC4)CC3)sc2c1`?
ALDH1A1 block: inconclusive; HPGD inh: -9%; PNC assembly inh: 13

How did CCOC(=O)c1cc(-c2ccco2)nn1-c1ccc(C)cc1 do in these assays?
ALDH1A1 block: 14µM*

How did O=C(CCSc1ccccc1)Nc1nc2c(s1)COc1ccccc1-2 do in these assays?
ALDH1A1 block: 14µM*; HPGD inh: -26%; PNC assembly inh: -20

What do the screens show for `CCOC(=O)N1CCC(NC(=O)c2ccc(CS(=O)(=O)c3ccccc3C)o2)CC1`?
ALDH1A1 block: 11µM*; HPGD inh: -18%; PNC assembly inh: -8

What do the screens show for `O=C(NCCN1CCOCC1)c1cc(Sc2ccccc2Cl)nc2ccccc12`?
ALDH1A1 block: -7%; HPGD inh: 6%; PNC assembly inh: 24

Results for CCOC(=O)c1cc(-c2csc(Nc3c(C)cc(C)cc3C)n2)on1 ?
ALDH1A1 block: 14µM*

Source: PubChem BioAssay (National Center for Advancing Translational Sciences (NCATS))
